Structures are written as SMILES.

The assay deals with wheat germ agglutinin (Triticum aestivum), Alexa647-labelled. The experiment in a line: wheat germ agglutinin binders on compound microarrays, profiling panel, artefact control for SMM control-protein annotation, biochemical, small-molecule microarray, 635/667 nm fluorescence (AID 1140).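 Further: score merges 667 nm feature emission with signal to noise over triplicate slides.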 As to conditions: WGA-A647 binding, 635 nm fluorescence, higher = more signal.
Take `CCCCC(O)C1C=CC2C(=O)N(Cc3ccccc3)C(=O)C2N1n1cnnc1` (configuration not stated): the composite z-score stood at 0.652.
With `COCCCNC(=O)[C@@]1(C)c2ccccc2C(=O)N(c2ccc(C)cn2)[C@H]1c1ccc(CO)cc1` the figure was 0.421.
As for `CCCC=C(CCC)[C@@H](NS(=O)(=O)c1cccc2cccnc12)c1ccc(C(=O)OC)cc1`, the composite z-score was -0.0663.
Regarding `COc1ccccc1CN1C(=O)c2ccccc2[C@](Cc2ccccc2I)(C(=O)NCCN2CCOCC2)[C@@H]1c1ccc(CO)cc1`, the composite z-score stood at 0.718.
Consider `C=C(COC)/C(=C/C[C@@H](OC(=O)c1ccncc1)c1cccc(OCCO)c1)c1cc(C(=O)OC)ccc1OC`, for which the composite z-score worked out at 0.181.
With `C=CCNC(=O)[C@@H]1[C@H]2C(=O)O[C@H](c3ccccc3)[C@H](c3ccccc3)N2[C@H](c2ccc(O)cc2)[C@@]12C(=O)Nc1ccc(C#CCCO)cc12` the figure was 1.24; with `COCCCNC(=O)[C@]1(Cc2ccccc2)N=C(c2ccc(OCCCO)cc2)O[C@@H]1c1ccccc1N=[N+]=[N-]`, 0.544; with `COC(=O)C(CC#Cc1ccc2c(c1)[C@]1(C(=O)N2)[C@H](c2ccccc2OCCO)N2[C@H](c3ccccc3)[C@H](c3ccccc3)OC(=O)[C@H]2[C@@H]1C(=O)Nc1nc2ccccc2s1)C(=O)OC`, 1.29.
Compound `CCOC(=O)C[C@H]1[C@H](OC(=O)c2cc3ccccc3oc2=O)[C@@H](NC(=O)c2ccc3ccccc3n2)c2cc(OCCCO)ccc2N1C(=O)c1ccc2ccccc2n1` registered a composite z-score of 0.131.
Compound `NCCCCCCNC(=O)[C@H]1C[C@H]2C(=O)N3CCC[C@H]3C(=O)N2[C@H]1c1ccc(O)cc1` displayed a composite z-score of 0.752.
`C=CCOC(=O)[C@@H]1[C@H]2C(=O)O[C@H](c3ccccc3)[C@H](c3ccccc3)N2[C@H](c2ccc(OCCOC(=O)[C@@H]3C[C@@H]4C(=O)N[C@@H](CCCCNC(C)=O)C(=O)N4[C@@H]3c3ccc(O)cc3)cc2)[C@@]12C(=O)Nc1ccc(I)cc12` displayed a composite z-score of 0.412.
In turn, `COc1ccc([Si](C)(C)[C@@H]2[C@@H](CCO)O[C@]3(C(=O)N(Cc4ccccc4)c4ccc(N5C(=O)COc6ccccc65)cc43)[C@H]2C)cc1` showed a composite z-score of 0.622.
`CN1C(=O)C2C=CC(C(O)c3cccc4ccccc34)N(NC(=O)OC(C)(C)C)C2C1=O` (configuration not stated) yielded a composite z-score of 1.16.
Consider `COc1ccc(C(=O)Nc2ccc3c(c2)[C@]2(O[C@@H](CCO)[C@H]([Si](C)(C)c4ccc(OC)cc4)[C@H]2C)C(=O)N3Cc2ccccc2)cc1`, for which the composite z-score came to 0.161.
The value for `O=C1c2ccccc2[C@](Cc2ccccc2I)(C(=O)NC2CC2)[C@H](c2ccc(CO)cc2)N1Cc1ccccc1Cl` was 0.86; that for `COC(=O)C(CC#Cc1ccc2c(c1)[C@]1(C(=O)N2)[C@H](c2ccc(O)cc2)N2[C@H](c3ccccc3)[C@H](c3ccccc3)OC(=O)[C@H]2[C@@H]1C(N)=O)C(=O)OC` was -2.35.
In the case of `CC(C)CNC(=O)[C@@]1(C)c2ccccc2C(=O)N(Cc2ccccc2)[C@H]1c1ccc(CO)cc1`, the composite z-score is -1.4.
For the compound `COC(=O)C(CC#Cc1ccc2c(c1)[C@]1(C(=O)N2)[C@H](c2ccc(OCCO)cc2)N2[C@H](c3ccccc3)[C@H](c3ccccc3)OC(=O)[C@H]2[C@@H]1C(=O)O)C(=O)OC`, the composite z-score turned out to be 1.1.
With `CC(C)C(CO)N1C(=O)[C@@H]2[C@H]3C(=O)OCC=C[C@H]3OC23C=CCN(Cn2nnc4ccccc42)C(=O)[C@@H]13` (some centres not stated) the figure was -0.203; with `O=C1N(Cc2ccccc2)c2ccccc2[C@H]2OC(c3ccc(OCCCO)cc3)=N[C@@]12CCS(=O)(=O)c1ccccc1`, 0.726; with `CCCNC(=O)[C@@H]1c2ccccc2C(=O)N(CC23CC4CC(CC(C4)C2)C3)[C@H]1c1ccc(CO)cc1`, 0.562.
With `C=C(C)[C@@H]1CC=C(C(O)C2C=CC3C(=O)N(C4CCCCC4)C(=O)C3N2Nc2ccc(OC)cc2)CC1` (some centres not stated) the figure was 0.46.
The value for `OCCCC1=CC(c2cccs2)N(Cc2cccc(OC(F)(F)F)c2)CC1` (configuration not stated) was 0.771.
Compound `Cc1ccccc1C(O)C1C=CC2C(=O)N(Cc3ccccc3)C(=O)C2N1n1cnnc1` (configuration not stated) displayed a composite z-score of 0.429.
The value for `COc1ccc([Si](C)(C)[C@H]2[C@H](CCO)O[C@@]3(C(=O)N(Cc4cccc(N5CCOC5=O)c4)c4ccccc43)[C@@H]2C)cc1` was 0.63.
The compound `COCCOC(=O)N1C(=O)[C@@]2(c3cc(C#CC4(O)CCCCCC4)ccc31)[C@H](C(=O)N1CCc3cc(OC)c(OC)cc3C1)[C@H]1C(=O)O[C@H](c3ccccc3)[C@H](c3ccccc3)N1[C@@H]2c1ccccc1OCCO` came in with a composite z-score of 0.859.
The value for `CC(=O)NCCCC[C@@H]1NC(=O)[C@H]2C[C@@H](C(=O)NCCCCCN)[C@@H](c3cccc(OCCO)c3)N2C1=O` was 1.1.

For the origin of these results see PubChem BioAssay.
